Screens deposited in PubChem by several laboratories.
697 NFkB inh: inhibitors of PMA/ionomycin-induced NF-kB reporter, 697 cells, primary screen, B-cell NF-kB inhibitor project, cell-based, luminescence, uHTS | AID 435022, 2010 | 697 B-cell NF-kB luciferase reporter, 16 h | inhibition, % at 4 µM | 330,000 tested, 0.33% active; in the data active = inhibition above about 35%
KLF5 inh: KLF5 expression inhibitors, primary screen, DLD-1 cells, luminescence | DLD-1 KLF5 promoter-luciferase reporter | inhibition, % at 5 µM | 290,000 tested, 0.23% active;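 active = inhibition above a per-plate limit of that plate's mean compound inhibition plus 3 SD, cut at about 60% in these data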;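 note: 0% = DMSO wells and 100% = LY294002 at 200 µM; higher means less KLF5 promoter-driven luciferase light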
aSyn UTR inh: MLPCN primary screen, SNCA 5' untranslated region; alpha-synuclein 5'UTR reporter, inhibitor activity; inhibition, % (tested at 7.5 µM); 300,000 tested, 0.82% active; in the data active = inhibition above about 60%; inconclusive = no clear call, values can overlap the other calls;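 note: H4 neuroglioblastoma cells stably carrying SNCA 5'UTR luciferase fusion; 0% = DMSO wells and 100% = positive control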
Gli-Sufu antag: Gli-Sufu pathway antagonists, primary screen, luciferase luminescence, Sufu-KO-LIGHT cells, uHTS; Sufu-KO-LIGHT fibroblasts, Gli luciferase reporter luminescence; 340,000 tested, 0.74% active; inhibition, % at 5 µM; AID 588413, 2011;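 active = inhibition above about 55%, limit read from the data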;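 note: 0% = DMSO-treated cells and 100% = wells with medium but no cells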
Mdm2-MdmX inh: inhibitors of human Mdm2-MdmX association, primary screen, cell-based, luminescence, split luciferase, SaOS-2, uHTS; SaOS-2 split-luciferase Mdm2/MdmX complementation; AID 485346, 2010; 330,000 tested, 3% active; inhibition, % at 8 µM;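 active = inhibition of at least 50% at 8 µM in the primary screen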
Jurkat NFkB inh: inhibitors of induced NF-kB luciferase reporter, primary screen, TCR NF-kB activation inhibitor project, cell-based, luminescence, uHTS; 330,000 tested, 0.53% active; AID 435003, 2010; Jurkat, PMA/ionomycin-induced NF-kB luciferase reporter; inhibition, % at 4 µM; in the data active = inhibition above about 50%
KLF5 confirm: KLF5 expression inhibitors, confirmation, DLD-1 cells, luminescence | shares compounds with KLF5 inh | DLD-1 KLF5 promoter firefly luciferase reporter | inhibition, % at 4 µM | 610 tested, 79% active;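 active = inhibition above a set limit taken from the earlier primary screen, cut at about 63% in these data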;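 note: 0% = DMSO wells and 100% = LY294002 at 200 µM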
IEC-6 tox: cytotoxicity in rat IEC-6 cells, cytotoxicity control for KLF5 inhibitor project, cell-based, luminescence, triplicate; shares compounds with KLF5 inh; IEC-6 rat intestinal cells, viability luminescence; inhibition, % at 4 µM; 610 tested, 56% active; in the data active = inhibition above about 23%;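 note: cells exposed to compounds for 48 hours before viability read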
Jurkat NFkB conf: PMA/ionomycin-induced NF-kB reporter inhibitors, Jurkat retest, confirmation, T-cell NF-kB inhibitor project, cell-based, luminescence, single concentration; shares compounds with Jurkat NFkB inh; Jurkat NF-kB luciferase, 16 h; inhibition, % at 4 µM; 2,700 tested, 27% active; AID 435020, 2010;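 active = inhibition reaching about 45% at 4 µM in either replicate, limit read from the data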;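 note: plate controls were PMA/ionomycin stimulated DMSO wells for no effect and unstimulated DMSO wells for full effect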
Mdm2-MdmX conf: Mdm2-MdmX complex disruptors, retested hits, confirmation, luminescence, single concentration | AID 489028, 2010 | Mdm2-MdmX binding, luminescent assay | shares compounds with Mdm2-MdmX inh | inhibition, % at 8 µM | 10,000 tested, 55% active; in the data active = inhibition above about 40%
Full FLuc ctr: full-length luciferase signal inhibition, confirmation, counter-screen for Mdm2/MdmX interaction inhibitor project, cell-based, single concentration, SaOS-2; shares compounds with Mdm2-MdmX inh; SaOS-2 full-length luciferase counterscreen, luminescence; inhibition, % at 8 µM; 6,200 tested, 77% active; AID 504607, 2011;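 active = mean inhibition at 8 µM reaching about 37%, which flags the compound as non-specific, limit read from the data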;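 note: p53-null SaOS-2 cells with luciferase driven by a doxycycline-inducible promoter; compound on cells about two nights before reading with doxycycline added after day one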
* marks the source's active call; other numbers are inactive results; ? = inconclusive; nt = no result shown. Compounds with a hit are over-represented: about 4.1% of the library has one in this group of screens.

SMILES	697 NFkB inh	KLF5 inh	aSyn UTR inh	Gli-Sufu antag	Mdm2-MdmX inh	Jurkat NFkB inh	KLF5 confirm	IEC-6 tox	Mdm2-MdmX conf	Full FLuc ctr	others
C/C(=N\OCc1cccc(C(=O)O)c1)c1ccc(Cl)cc1	13	64*	104*	-231	17	62*	51	-1	nt	nt	Jurkat NFkB conf=38
Clc1ccc2nc(COc3ccccc3)[nH]c2c1	-70	-116	-151	-49	9	-7	nt	nt	nt	nt
Cc1ccc(C(=O)N/N=C/c2cc(Br)ccc2O)cn1	-7	83*	3	19	51*	9	87*	9	31	nt
CC1CCN(Cc2c(C(=O)N/N=C/c3cc(Br)ccc3O)nnn2-c2nonc2N)CC1	-29	70*	77*	86*	85*	37	84*	42*	83*	56*
COc1ccc(/C=N/NC(=O)COc2ccccc2-c2ccccc2)cc1	20	65*	70*	33	56*	56*	77*	54*	68*	90*	Jurkat NFkB conf=47*
CN(C)S(=O)(=O)c1ccc(/C(O)=C2/C(=O)C(=O)N(CCCN3CCOCC3)C2c2ccncc2)cc1 (stereo not given)	9	nt	-3	-2	-5	10	nt	nt	nt	nt
Cc1nc(-c2ccc(NC(=O)c3ccco3)cc2)cs1	-162	87*	?	2	31	52*	78*	14	nt	nt	Jurkat NFkB conf=37
CCOC(=O)c1c(-c2ccccc2Cl)csc1NC(=O)c1cc(S(=O)(=O)N2CCOCC2)ccc1C	-14	-6	36	14	8	19	nt	nt	nt	nt
Cc1ccc(CN2CCN(Cc3ccc4cc(F)ccc4n3)CC2CCO)o1 (stereo not given)	6	-14	-5	-21	-8	11	nt	nt	nt	nt
COc1ccc2c(c1)C(C)=CC(C)(C)N2S(=O)(=O)c1ccc(NC(C)=O)cc1	-54	81*	71*	47	63*	45	88*	59*	54*	89*
O=C(Cc1ccc(N2CCNC2=O)cc1)N1CCCC(Nc2ccc(F)c(F)c2)C1 (stereo not given)	-53	67*	13	-3	54*	63*	69*	62*	75*	56*	Jurkat NFkB conf=16
Cc1ccnc(NC(=O)c2ccccc2NC(=O)c2ccc(Cl)cc2Cl)c1	-57	67*	69*	27	64*	41	69*	49*	57*	66*
Cc1sc2ncnc(NCC3CCCO3)c2c1C (stereo not given)	6	3	12	22	4	13	nt	nt	nt	nt
COc1ccc2oc(C(=O)Nc3ccccn3)c(C)c2c1	-214	-185	-31	-114	-137	-234	nt	nt	nt	nt	Jurkat NFkB conf=-87
CCc1nc(-c2ccc(OC)c(OC)c2)cc2cc(OC)c(OC)cc12	24	-8	9	-6	16	3	nt	nt	nt	nt
O=[N+]([O-])c1cccc(COc2ncnc3cc([N+](=O)[O-])ccc23)c1	3	-11	-1	25	15	9	nt	nt	nt	nt
